The values below come from PubChem BioAssay.

The nature of test [1]: compound effects on lung adenocarcinoma cell viability – A549, calcein-AM fluorescence, 48 h, basal, profiling panel (AID 1162). Note: test concentration not given here. Particulars: higher = more signal.
Test [2] can be described thus: compound effects on differentiated 3T3-L1 adipocyte viability – cell-based, 3T3-L1 adipocytes, calcein-AM fluorescence, 48 h, basal, profiling panel (AID 1163). Note: test concentration not given here. Particulars: 3T3-L1 adipocytes viability, higher = more signal.
A short description of test [3]: compound effects on hepatocellular carcinoma cell viability – HepG2, calcein-AM fluorescence, 48 h, basal, profiling panel (AID 1164). Note: test concentration not given here. The settings on record: higher = more signal.
A short description of test [4]: compound effects on multiple myeloma cell viability – MM1S, calcein-AM fluorescence, 48 h, basal, profiling panel (AID 1165).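 Note: viability of MM1S multiple myeloma cells under basal unstimulated conditions; test concentration not given here.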 The settings on record: higher = more signal.
The nature of test [5]: calcein-AM signal in unstimulated myeloma cells – cell-based, calcein-AM fluorescence, 48 h, PK04 Diversity Set, profiling panel (AID 1166).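 Note: cells grown under basal conditions without added stimulus; test concentration not given here.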 Particulars: RPMI8226 myeloma viability, higher = more signal.
Test [6] in a line: JC-1 mitochondrial signal, unstimulated HepG2 cells – cell-based, JC-1 fluorescence, 24 h, 100 nL compound, profiling panel (AID 1167). Note: test concentration not given here. Particulars: HepG2 mitochondrial potential, higher = more signal.
The nature of test [7]: JC-1 mitochondrial signal, unstimulated adipocytes – cell-based, JC-1 fluorescence, 3T3-L1 adipocytes, 24 h, 100 nL compound, profiling panel (AID 1168). Note: test concentration not given here. The settings on record: JC-1 mitochondrial fluorescence, higher = more signal, called active from +8 up or from −8 down.
Test [8] can be described thus: JC-1 mitochondrial signal, unstimulated myeloma cells – cell-based, JC-1 fluorescence, RPMI8226, 24 h, 100 nL compound, profiling panel (AID 1169). Note: test concentration not given here. Particulars: JC-1 mitochondrial potential fluorescence, higher = more signal.
Test [9] is described as follows: JC-1 mitochondrial signal, unstimulated MM1S myeloma – cell-based, JC-1 fluorescence, 24 h, 100 nL compound, profiling panel (AID 1170). Note: test concentration not given here. The settings on record: MM1S mitochondrial potential, higher = more signal.
Test [10] is described as follows: resazurin metabolic signal in A549 cells – cell-based, resazurin fluorescence, 24 h, PK04 Diversity Set, profiling panel (AID 1171). Note: test concentration not given here. The settings on record: A549 viability, higher = more signal, called active from +8 up or from −8 down.
A short description of test [11]: resazurin metabolic signal in HepG2 cells – cell-based, resazurin fluorescence, 24 h, PK04 Diversity Set, profiling panel (AID 1172). Note: test concentration not given here. The settings on record: HepG2 viability, higher = more signal. Background: Alamar Blue is a resazurin reagent that responds to reducing activity.
Test [12] is described as follows: budding yeast growth changes without added modifier – OD600, strain BY4716, 24 h, basal condition, primary screen (AID 1173). Particulars: S. cerevisiae BY4716 growth, OD600, 24 h; higher = more signal, called active from +8 up or from −8 down.
Test [13] can be described thus: viability profiling in MM1S myeloma cells – cell-based, resazurin fluorescence, basal, 24 h, PK04 Diversity Set, profiling panel (AID 1174). Note: test concentration not given here. The settings on record: higher = more signal, called active from +8 up or from −8 down.
For test [14], the target named is Dihydroorotate dehydrogenase (quinone), mitochondrial (Plasmodium falciparum (isolate 3D7)) (UniProt Q08210). The experiment in a line: inhibition of P. falciparum DHODH – biochemical, C-terminal His tag, absorbance 600 nm, primary screen (AID 1175).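 Note: recombinant parasite enzyme with a five histidine tag at its C terminus; test concentration not given here.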 The settings on record: PfDHODH enzyme, DCIP absorbance 600 nm; higher = more signal, called active from +8 up or from −8 down.
Chain of Dihydroorotate dehydrogenase (quinone), mitochondrial (Plasmodium falciparum (isolate 3D7)) (Q08210 whole entry, looked up): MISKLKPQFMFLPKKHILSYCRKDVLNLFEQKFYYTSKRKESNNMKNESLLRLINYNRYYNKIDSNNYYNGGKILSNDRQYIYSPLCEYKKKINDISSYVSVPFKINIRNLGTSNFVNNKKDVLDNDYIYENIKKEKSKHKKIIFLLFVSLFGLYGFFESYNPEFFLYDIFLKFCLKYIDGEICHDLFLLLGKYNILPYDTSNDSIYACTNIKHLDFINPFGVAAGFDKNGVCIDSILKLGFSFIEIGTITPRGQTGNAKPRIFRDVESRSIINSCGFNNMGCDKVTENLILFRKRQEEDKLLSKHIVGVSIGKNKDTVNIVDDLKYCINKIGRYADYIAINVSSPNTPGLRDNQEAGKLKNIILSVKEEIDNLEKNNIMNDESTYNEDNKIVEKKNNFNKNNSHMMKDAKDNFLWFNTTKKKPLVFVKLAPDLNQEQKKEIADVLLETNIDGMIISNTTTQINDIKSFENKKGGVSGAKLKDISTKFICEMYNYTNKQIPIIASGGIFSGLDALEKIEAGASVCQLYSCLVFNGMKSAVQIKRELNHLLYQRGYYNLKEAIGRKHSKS

Test [15] in a line: inhibition of PAO1 biofilm formation – strain PAO1, LB-PBS medium, absorbance 600 nm, primary screen (AID 1176). Note: test concentration not given here. Particulars: P. aeruginosa PAO1 growth/biofilm, A600, 12 h; higher = more signal.
The nature of test [16]: growth modulation of vineyard yeast isolate – strain RM11-1a, OD600, basal, 24 h, primary screen (AID 1177).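 Note: cultures grown under basal conditions with no added stressor; test concentration not given here.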 The settings on record: S. cerevisiae RM11-1a growth, OD600, 24 h; higher = more signal, called active from +8 up or from −8 down.
A short description of test [17]: growth of efflux-deficient E. coli DRC39 – strain DRC39, OD650, 24 h, E. coli filamentation inducers, primary screen (AID 1178).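 Note: growth measured as culture turbidity by optical density at 650 nm; test concentration not given here.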 Particulars: E. coli DRC39 acrAB, higher = more signal, called active from +8 up or from −8 down.
Test [18] can be described thus: growth of efflux-deficient E. coli DRC39 – strain DRC39, OD650, 48 h, E. coli filamentation inducers, primary screen (AID 1179).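 Note: screen aims at cell division blockers that make cells filament.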 Particulars: E. coli DRC39 delta-acrAB growth, higher = more signal, called active from +8 up or from −8 down.
The nature of test [19]: viability profiling in RPMI8226 myeloma cells – cell-based, resazurin fluorescence, basal, 24 h, PK04 Diversity Set, profiling panel (AID 1180).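 Note: RPMI8826 multiple myeloma cell line at 5000 cells per well; test concentration not given here.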 The settings on record: higher = more signal.
The target in test [20] is E3 ubiquitin-protein ligase XIAP (Homo sapiens) (UniProt P98170). The experiment in a line: small molecules binding XIAP protein – biophysical, small-molecule microarray, fluorescence 635 nm, primary screen (AID 1181).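 Note: score merges 667 nm emission and signal to noise over triplicate slides.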 Particulars: higher = more signal.
Chain of E3 ubiquitin-protein ligase XIAP (Homo sapiens) (P98170 whole entry, looked up): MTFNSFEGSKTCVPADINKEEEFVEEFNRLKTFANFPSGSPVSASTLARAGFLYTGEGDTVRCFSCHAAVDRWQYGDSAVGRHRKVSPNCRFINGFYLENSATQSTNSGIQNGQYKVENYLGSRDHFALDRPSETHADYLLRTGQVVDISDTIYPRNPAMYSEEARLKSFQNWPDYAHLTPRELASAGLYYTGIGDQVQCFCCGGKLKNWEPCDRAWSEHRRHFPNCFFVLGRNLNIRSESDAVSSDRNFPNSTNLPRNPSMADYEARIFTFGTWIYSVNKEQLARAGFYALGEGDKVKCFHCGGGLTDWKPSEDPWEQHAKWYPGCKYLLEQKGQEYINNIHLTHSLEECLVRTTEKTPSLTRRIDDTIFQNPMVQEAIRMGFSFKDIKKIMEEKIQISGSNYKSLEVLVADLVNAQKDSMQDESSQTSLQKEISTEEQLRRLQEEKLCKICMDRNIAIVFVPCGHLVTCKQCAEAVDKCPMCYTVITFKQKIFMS

SMILES strings stand for the structures. Activity calls are given as the source filed them. Unless noted, the rule behind the calls is not given here.

In the case of `COCCOC(=O)N1C(=O)[C@@]2(c3cc(C#CCC(C(=O)OC)C(=O)OC)ccc31)[C@H](c1ccc(O)cc1)N1[C@H](c3ccccc3)[C@H](c3ccccc3)OC(=O)[C@H]1[C@@H]2C(=O)NC[C@H](O)c1ccccc1`, the z-score in [1] was -0.61; in [2], 0.0453; in test [3] it was -0.0754; in [4], -1.92; in [5] it was -4.3; in test [6], -0.689. For the same molecule, the z-score in test [7] is -1.16 (inactive); in test [8], -1.08; in test [9] it was -0.91; in test [10], 0.691 (inactive); in test [11], 1.78; in test [12], -0.149 (inactive). The z-score in [13] was 0.6 (inactive); in test [15], -0.489 (inactive); in test [16], 0.592 (inactive); in [17] it was 0.416 (inactive); in test [18], -0.228 (inactive); in [19], -2.51. Also, the composite z-score was 0.407 (inactive) in test [14] and -0.187 in test [20].
Regarding `CCOC(=O)C1=CCC(c2ccco2)N(S(=O)(=O)c2ccc(C)cc2)C1` (stereo not given), the z-score in test [1] was -0.373; in [2], 0.279; in [3], 0.34; in test [4], -2.93; in test [5] it was -1.64; in test [6] it was -0.843. The z-score in test [7] is -1.32 (inactive); in [8] it was 0.733; in [9], -2.11; in test [10] it was 0.326 (inactive); in test [11] it was 1.18; in [12], -4.03 (inactive). Further, the z-score in test [13] was 0.123 (inactive); in test [15] it was -0.253 (inactive); in test [16] it was -0.749 (inactive); in [17], 0.234 (inactive); in test [18] it was 1.34 (inactive); in [19], 0.769. The composite z-score in test [14] is -2.2 (inactive); in [20], 0.424.
Take `COCCOC(=O)N1C(=O)[C@@]2(c3cc(C#CCC(C(=O)OC)C(=O)OC)ccc31)[C@H](C(=O)NC[C@H](O)c1ccccc1)[C@H]1C(=O)O[C@H](c3ccccc3)[C@H](c3ccccc3)N1[C@@H]2c1ccc(OCCO)cc1`: the z-score is -0.248 in [1]; 0.951 in test [2]; 0.583 in test [3]; 0.152 in [4]; -1.87 in [5]; -0.684 in [6]. In addition, the z-score in test [7] is 0.407 (inactive); in test [8] it was -0.854; in [9], -0.724; in test [10] it was -0.873 (inactive); in test [11] it was -0.685; in [12], 2.05 (inactive). Besides, the z-score in test [13] was -0.0535 (inactive); in test [15], 3.49 (inactive); in test [16], 3.11 (inactive); in test [17], 0.629 (inactive); in test [18] it was 0.453 (inactive); in [19], -0.291. For the same molecule, the composite z-score in test [14] was -0.429 (inactive); in test [20] it was 0.0806.
Turning to `CCOC(=O)C1=C[C@@H](C(C)(C)C)N(S(=O)(=O)c2ccc(C)cc2)[C@H]1c1ccc(C)cc1`, the z-score in test [1] is -0.681; in test [2], 0.226; in [3] it was -1.73; in test [4], -1.01; in [5], -1.1; in test [6], 6.67. Also, the z-score is -0.251 (inactive) in test [7]; -0.901 in [8]; 0.933 in [9]; 0.51 (inactive) in test [10]; -0.473 in test [11]; 1.01 (inactive) in [12]. Moreover, the z-score in test [13] is -0.328 (inactive); in test [15], 0.148 (inactive); in test [16], 0.526 (inactive); in [17] it was -0.617 (inactive); in test [18] it was -0.823 (inactive); in test [19], -2.18. Besides, the composite z-score in [14] is -0.186 (inactive); in test [20] it was -0.0017.
In the case of `COc1cc(C(O)C2C=CC3C(=O)N(Cc4ccccc4)C(=O)C3N2n2cnnc2)cc(OC)c1OC` (stereo not given), the z-score in test [1] is 1.39; in [2] it was -0.356; in test [3] it was 1.67; in [4] it was 0.599; in test [5], 1.46; in test [6] it was 0.576. The z-score was 0.328 (inactive) in test [7]; 0.251 in test [8]; 0.588 in test [9]; -0.538 (inactive) in test [10]; 0.462 in test [11]; -0.786 (inactive) in test [12]. Moreover, the z-score is 0.129 (inactive) in [13]; 1.6 (inactive) in test [15]; -1.27 (inactive) in [16]; 0.904 (inactive) in [17]; 0.759 (inactive) in [18]; 0.0011 in test [19]. Moreover, the composite z-score in [14] is -1.12 (inactive); in [20], 0.0546.
As for `CCOC(=O)C1=C[C@@H](C(C)(C)C)N(S(=O)(=O)c2ccc(C)cc2)[C@H]1c1cccc(Cl)c1`, the z-score in [1] was -2.79; in test [2] it was -0.192; in [3], -2.64; in [4], -2.77; in test [5], -4.21; in test [6], 5.38. For the same molecule, the z-score in test [7] is 0.318 (inactive); in test [8], -1.14; in [9] it was -2.3; in test [10], -1.12 (inactive); in test [11], -0.594; in [12] it was 2.15 (inactive). Also, the z-score in test [13] is -1.66 (inactive); in test [15], 0.16 (inactive); in test [16] it was 2.81 (inactive); in [17], -0.326 (inactive); in [18] it was -0.104 (inactive); in test [19], -3.41. Moreover, the results for the composite z-score in test [14] and in test [20] were 1.08 (inactive) and -0.0994, respectively.
As for `O=C(NCCN1CCOCC1)[C@@H]1c2ccccc2C(=O)N(Cc2ccccc2)[C@H]1c1ccc(CO)cc1`, the z-score is 0.178 in test [1]; -0.323 in test [2]; 0.225 in test [3]; -0.593 in [4]; 0.137 in test [5]; 2.07 in test [6]. Besides, the z-score in test [7] was 0.422 (inactive); in [8], -0.78; in test [9], -0.218; in [10], 1.59 (inactive); in [11] it was 1.15; in test [12], 0.476 (inactive). The z-score in [13] was 0.802 (inactive); in [15], -0.838 (inactive); in test [16] it was 0.496 (inactive); in test [17], 0.0077 (inactive); in [18] it was 0.76 (inactive); in [19] it was 0.822. Besides, the composite z-score in [14] was -0.547 (inactive); in test [20], -0.0228.
For `COc1ccc(C#Cc2ccc3c(c2)[C@]2(C(=O)N3)[C@H](C(=O)N3CCCCCCC3)[C@H]3C(=O)O[C@H](c4ccccc4)[C@H](c4ccccc4)N3[C@@H]2c2ccc(O)cc2)cc1`, the z-score in [1] was -0.636; in test [2], 1.61; in test [3] it was -0.984; in [4], 0.171; in [5], -1.05; in test [6], -1.2. The z-score was 1.34 (inactive) in test [7]; -0.582 in [8]; -0.191 in [9]; 0.601 (inactive) in [10]; 0.629 in test [11]; 0.299 (inactive) in test [12]. Moreover, the z-score in [13] is 0.697 (inactive); in test [15] it was 1.19 (inactive); in test [16] it was 0.136 (inactive); in test [17], -0.45 (inactive); in test [18], -0.601 (inactive); in [19] it was 0.428. Moreover, the composite z-score was -8.52 (active) in [14] and -0.0149 in test [20].
